Screening results as filed in PubChem BioAssay.
In the library only some 1.6% were active in any assay of this set; here they are far more common.
KCNQ2 pot – KCNQ2 (rat) channel potentiation; CHO-K1 KCNQ2, FluxOR thallium flux fluorescence; active compounds read high; B-score at 10 µM; 0.54% of 310,000 active; AID 2239;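 active = fluorescence ratio B-score at least 3 SD of library B-scores, with initial fluorescence B-score within 3 of them, cut at about 5.3 in these data; same plate scores as AID 2156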;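 note: B-score of peak minus minimum over baseline fluorescence ratio after K+ and Tl+ stimulus; positive B-score means potentiation of KCNQ2 with more thallium influx and brighter signal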
Target sequence (O88943 whole entry, looked up): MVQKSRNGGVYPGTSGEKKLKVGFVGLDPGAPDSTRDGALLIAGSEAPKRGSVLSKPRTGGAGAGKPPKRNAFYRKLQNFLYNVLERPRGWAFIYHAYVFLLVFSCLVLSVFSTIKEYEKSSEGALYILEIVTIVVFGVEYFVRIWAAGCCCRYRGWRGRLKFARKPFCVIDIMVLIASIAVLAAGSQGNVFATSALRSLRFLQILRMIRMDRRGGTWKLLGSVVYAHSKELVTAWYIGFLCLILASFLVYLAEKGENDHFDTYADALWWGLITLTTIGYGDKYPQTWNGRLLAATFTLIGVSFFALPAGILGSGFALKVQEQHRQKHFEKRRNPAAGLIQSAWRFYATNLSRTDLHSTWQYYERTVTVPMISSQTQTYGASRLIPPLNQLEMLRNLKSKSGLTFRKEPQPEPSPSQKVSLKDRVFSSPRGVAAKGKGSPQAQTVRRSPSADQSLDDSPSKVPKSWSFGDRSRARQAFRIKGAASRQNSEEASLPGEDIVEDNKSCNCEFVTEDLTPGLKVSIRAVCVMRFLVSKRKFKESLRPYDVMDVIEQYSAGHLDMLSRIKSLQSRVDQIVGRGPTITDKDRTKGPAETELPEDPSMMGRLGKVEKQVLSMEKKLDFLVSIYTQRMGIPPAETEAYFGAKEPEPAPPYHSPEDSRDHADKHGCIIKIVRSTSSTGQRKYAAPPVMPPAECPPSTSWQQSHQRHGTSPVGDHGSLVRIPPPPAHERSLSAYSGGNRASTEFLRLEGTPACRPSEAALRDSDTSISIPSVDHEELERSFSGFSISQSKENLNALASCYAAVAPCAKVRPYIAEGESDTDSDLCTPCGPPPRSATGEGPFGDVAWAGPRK
KCNQ2 block – KCNQ2 (rat) channel inhibition; O88943; CHO-K1 KCNQ2, FluxOR thallium flux, 20 min; active compounds read low; B-score at 10 µM; 1.1% of 310,000 active; AID 2156;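 active = fluorescence ratio B-score at most minus 3 library SDs, with starting brightness B-score within 2 library SDs, cut at about -5.5 in these data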
KCNQ2 block conf – rat KCNQ2 channel inhibition, confirmatory screen | shares compounds with KCNQ2 block | KCNQ2-expressing cells, thallium flux; active compounds read low | activity change, negative = inhibition, % at 10 µM | 57% of 1,000 active;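 note: 0% = vehicle wells and values are ratio percent relative to vehicle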
KCNQ1 spec – human KCNQ1 activity in KCNQ2 inhibitor specificity screen | shares compounds with KCNQ2 block | KCNQ1-expressing cells, FluxOR thallium flux fluorescence; active compounds read low | activity change, negative = inhibition, % at 10 µM | 15% of 1,000 active | AID 493026;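 active = activity change at least 3 SD of negative controls below their mean in both duplicate wells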;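 note: CHO cells stably transfected with KCNQ1 and depolarized by potassium stimulus; peak minus minimum fluorescence over baseline after thallium addition; 0% = vehicle negative control and -100% = blank without thallium stimulus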
CHO parental ctr – counter-screen for KCNQ2 inhibitors: effect in parental CHO cells; shares compounds with KCNQ2 block; thallium flux counter-screen; active compounds read low; activity change, % at 10 µM; 14% of 1,000 active; AID 493029;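 note: 0% = vehicle negative controls with stimulus buffer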
KCNQ2 patch conf – rat KCNQ2 inhibition confirmed by electrophysiology. KCNQ2-expressing cells, automated patch clamp current. 49% of 550 active. AID 588531. shares compounds with KCNQ2 block. calls only at 10 µM
* hit, by the source's call; i = inactive; / = no result given; + = active, no number. Unless noted, the rule behind the calls is not given here.

SMILES | KCNQ2 pot | KCNQ2 block | KCNQ2 block conf | KCNQ1 spec | CHO parental ctr | others
COc1ccc(-c2cc(C(=O)N3CC(C)CC(C)C3)c3ccccc3n2)cc1 (stereo not drawn) | -8.7 | -8.7* | -35.0%* | i | i | KCNQ2 patch conf=+
CCCOC(=O)C[N+](C)(C)CCOC1CC2CCC1(C)C2(C)C (stereo not drawn) | / | i | / | / | /
c1ccc(C2=Nc3c(ccc4ccccc34)C(c3ccncc3)=NN2)cc1 | -11.8 | -11.8* | -29.0%* | i | i | KCNQ2 patch conf=+
Nn1c(SCc2cccc(Br)c2)nnc1-c1ccncc1 | / | i | / | / | /
CCOC(=O)Cn1c(CCC(=O)O)ccc1-c1ccc(F)cc1 | -9.3 | -9.3* | i | i | i
COC(=O)c1cc2nc(-c3ccccc3)cc(C)n2n1 | 1.56 | i | / | / | /
CC(CCc1ccccc1)NC(=O)C(Cc1ccccc1)NC(N)=O (stereo not drawn) | / | i | / | / | /
Cc1c(NC(=O)COc2ccc(C(C)C)cc2)c(=O)n(-c2ccccc2)n1C | / | i | / | / | /
COc1cc([N+](=O)[O-])ccc1NC(=O)C[n+]1cccc(C(C)=O)c1 | 0.77 | i | / | / | /
O=C(Nc1ccc(S(=O)(=O)Nc2ncccn2)cc1)C(F)(F)F | / | i | / | / | /
CCN1CCN(c2ccc(S(=O)(=O)N3CCCCC3)cc2NC(=O)c2ccc(C)o2)CC1 | 0.16 | i | / | / | /
O=C(NCC(c1ccco1)N1CCc2ccccc2C1)C(=O)Nc1ccc(F)cc1F (stereo not drawn) | -6.69 | -6.69* | -25.5%* | i | i | KCNQ2 patch conf=i
Cc1ccccc1NC(=O)c1ccc(C)c(S(=O)(=O)Nc2cccnc2)c1 | / | i | / | / | /
CN(C(=O)COC(=O)/C=C/c1ccc(Cl)c(Cl)c1)c1c(N)n(Cc2ccccc2)c(=O)[nH]c1=O | 0.1 | i | / | / | /
O=C(O)CN1CCCC1=Nc1ccccc1 | / | i | / | / | /
CCCCn1c(N)c(N(CCOC)C(=O)COc2ccc(OCC)cc2)c(=O)[nH]c1=O | 0.94 | i | / | / | /
O=[N+]([O-])c1cc(C(F)(F)F)cc([N+](=O)[O-])c1Sc1n[nH]c(C(F)(F)F)n1 | / | i | / | / | /
CC1(C)Cc2c(C#N)c(NC3CCCCC3)nc(-c3ccco3)c2CO1 | -12.9 | -12.9* | i | i | i
CC(=O)c1ccccc1NS(=O)(=O)c1cccc2nsnc12 | / | i | / | / | /
O=C(NCc1ccco1)c1ccc(Cn2c(=O)c3ccccc3n(Cc3cccc(F)c3)c2=O)cc1 | / | i | / | / | /
Clc1ccc(CSc2cc3c(nn2)-c2ccccc2CC3)cc1 | -10.4 | -10.4* | -37.5%* | -41.0%* | -28.5%* | KCNQ2 patch conf=i
O=C(NC1CCN(S(=O)(=O)c2ccccc2C(F)(F)F)CC1)c1ccco1 | / | i | / | / | /
Cc1ccc(C)c(N=C2CCCN2Cc2ccccc2)c1C#N | -7.29 | -7.29* | i | i | i
Cc1ccc(S(=O)(=O)N2CCOCC2)cc1C(=O)N1CCC(Cc2ccccc2)CC1 | / | i | / | / | /
COc1ccc(C(=O)CC(Nc2ccc([N+](=O)[O-])cc2)c2ccc(OC)cc2)cc1 (stereo not drawn) | -10.5 | -10.5* | -26.0%* | i | i | KCNQ2 patch conf=i
SMILES | KCNQ2 pot | KCNQ2 block | KCNQ2 block conf | KCNQ1 spec | CHO parental ctr | others
Cc1cc(C)c(-c2noc(C(=O)OC(C)(C)C)c2C(=O)OC(C)(C)C)c(C)c1 | -10.2 | -10.2* | i | i | i
COc1ccc([N+](=O)[O-])cc1/C=N/NC(=O)CNC(=O)c1cccc(F)c1 | / | i | / | / | /
C=CCOc1ccc(C2C(C(=O)c3ccco3)=C(O)C(=O)N2c2nnc(C)s2)cc1 (stereo not drawn) | / | i | / | / | /
N#Cc1ccccc1OCC(=O)NC(=O)NCc1ccco1 | / | i | / | / | /
C=CCn1c(SCc2csc(C)n2)nc2sc3c(c2c1=O)CCC(C)C3 (stereo not drawn) | / | i | / | / | /
Cc1cc(C)c2ccc(NN)nc2c1O | / | i | / | / | /
O=C(c1cc(-c2ccco2)on1)N1CCN(C(c2ccccc2)c2ccccc2)CC1 | -7.67 | -7.67* | -29.0%* | i | i | KCNQ2 patch conf=i
Cc1ccccc1Nc1nc(N)nc(COC(=O)CCS(=O)(=O)c2ccccc2)n1 | 1.7 | i | / | / | /
O=C1NC(c2ccc(Br)cc2)Oc2ccccc21 (stereo not drawn) | / | i | / | / | /
c1ccc(-c2nc(-c3nccc4ccccc34)oc2-c2ccccc2)cc1 | -8.61 | -8.61* | i | i | i
COc1cc(-c2c(NC(=O)c3ccco3)oc3ccccc3c2=O)cc(OC)c1OC | 1.43 | i | / | / | /
CCOC(=O)c1c(NC(=O)CSc2nc3nc(C)cc(C)n3n2)sc(CC)c1C | 0.78 | i | / | / | /
O=C(NC(NCC1CCCO1)C(Cl)(Cl)Cl)c1cccc2ccccc12 (stereo not drawn) | -8.59 | -8.59* | i | i | i
CC1=C(C(=O)O)N2C(=O)C(NC(=O)c3nn(C)cc3Cl)C2SC1 (stereo not drawn) | / | i | / | / | /
CCCCOC(=O)C[N+](C)(C)CCOC1CC2CCC1(C)C2(C)C (stereo not drawn) | / | i | / | / | /
CCCCSc1nnc([C@@H]2CCCN2C(=O)OC(C)(C)C)o1 | / | i | / | / | /
CCCn1c(=O)c(C(=O)NCCc2ccc(OC)cc2)c(O)c2ccccc21 | -8.18 | -8.18* | i | i | i
COC(=O)c1c(NC(=O)Cc2cccs2)sc2c1CCCC2 | -8.42 | -8.42* | -30.0%* | i | i | KCNQ2 patch conf=i
O=c1cc(-c2cccs2)oc2ccc(Cl)cc12 | 1.25 | i | / | / | /
CSCCC(NC(=O)c1ccccc1Br)C(=O)N1CCCC(C(F)(F)F)C1 (stereo not drawn) | -9.31 | -9.31* | -16.0%* | i | i | KCNQ2 patch conf=+
O=[N+]([O-])c1ccc(Oc2ccc(S(=O)(=O)Nc3ccccc3)cc2)cc1 | 3.16 | i | / | / | /
Cc1ccc(S(=O)(=O)N2CCC(=O)N(C(COCc3ccc(Cl)c(Cl)c3)Cc3ccccc3)CC2)cc1 (stereo not drawn) | / | i | / | / | /
CCOc1cc(-c2nc3ccccn3c2NCC2CCCO2)ccc1O (stereo not drawn) | -9.55 | -9.55* | i | i | i
CN(CC(=O)Nc1ccccc1C(F)(F)F)C(=O)C1CCN(S(=O)(=O)c2ccc3c(c2)OCCO3)CC1 | / | i | / | / | /
CC(C)Oc1ccc(C(=O)NC(Cc2c[nH]c3ccccc23)C(=O)NN)cc1 (stereo not drawn) | 0.03 | i | / | / | /
SMILES | KCNQ2 pot | KCNQ2 block | KCNQ2 block conf | KCNQ1 spec | CHO parental ctr | others
COc1ccc(C(CC(=O)c2ccc(C)cc2)Nc2ccc([N+](=O)[O-])cc2)cc1 (stereo not drawn) | -6.93 | -6.93* | -42.0%* | -33.0%* | -26.0%* | KCNQ2 patch conf=i
CCOC(=O)c1oc2nc(CC(C)C)c3c(c2c1N)CCCC3 | 0.89 | i | / | / | /
OCCN1CCN(c2nc(-c3ccccc3)c3cc(Cl)ccc3n2)CC1 | / | i | / | / | /
COc1ccccc1CNC(=O)C1CCN(Cc2nc(-c3cccc(Cl)c3)oc2C)CC1 | -7.78 | -7.78* | i | i | i
CC1CCN(C(=O)CSc2nc3ccccc3c(=O)n2Cc2ccc3c(c2)OCO3)CC1 | -7.33 | -7.33* | i | i | i
COc1ccc2c(C)cc(SCC#N)nc2c1 | / | i | / | / | /
